Compounds with a hit are over-represented: about 2.8% of the library has one in this group of screens.
SENP8 block-1 = blocks the human protease SENP8; Q96LD8; purified SENP8, Z-RLRGG-aminoluciferin cleavage, luminescence; inhibition, % at 10 µM; 330,000 tested, 1.2% active; AID 2540; in the data active = inhibition above about 50%
Target sequence (Q96LD8 whole entry, looked up): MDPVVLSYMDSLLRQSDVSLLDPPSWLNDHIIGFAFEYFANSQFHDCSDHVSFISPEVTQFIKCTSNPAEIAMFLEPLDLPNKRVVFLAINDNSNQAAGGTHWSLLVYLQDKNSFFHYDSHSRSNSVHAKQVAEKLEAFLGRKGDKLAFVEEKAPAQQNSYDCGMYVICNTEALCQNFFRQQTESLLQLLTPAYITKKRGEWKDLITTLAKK
SENP6 inh = blocks the human protease SENP6 | Q9GZR1 | Recombinant SENP6 catalytic domain, aminoluciferin luminescence | inhibition, % at 10 µM | 330,000 tested, 1.8% active;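 active = inhibition above about 50% at the single tested dose, limit read from the data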
Target sequence (Q9GZR1 628-1112 limits assumed): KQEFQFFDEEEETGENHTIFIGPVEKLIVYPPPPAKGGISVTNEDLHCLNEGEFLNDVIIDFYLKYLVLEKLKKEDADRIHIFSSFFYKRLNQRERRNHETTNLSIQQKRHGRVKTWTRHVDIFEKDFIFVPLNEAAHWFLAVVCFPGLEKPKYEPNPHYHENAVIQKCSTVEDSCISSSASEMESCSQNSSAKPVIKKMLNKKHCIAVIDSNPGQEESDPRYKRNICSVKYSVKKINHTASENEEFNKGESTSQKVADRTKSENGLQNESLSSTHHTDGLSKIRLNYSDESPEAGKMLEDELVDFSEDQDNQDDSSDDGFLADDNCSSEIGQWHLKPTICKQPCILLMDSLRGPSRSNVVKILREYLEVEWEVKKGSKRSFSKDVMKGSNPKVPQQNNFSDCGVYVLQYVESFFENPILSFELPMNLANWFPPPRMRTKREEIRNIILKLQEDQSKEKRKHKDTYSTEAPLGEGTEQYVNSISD
SENP7 block = SENP7 protease inhibition; Q9BQF6; recombinant SENP7, Z-RLRGG-aminoluciferin luminescence, 40 min; inhibition, % at 5 µM; 330,000 tested, 1.5% active;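 active = inhibition above about 50% at the single test dose, limit read from the data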
SENP8 block-2 = inhibitors of human SENP8 protease; recombinant SENP8, Nedd8 substrate fluorescence; inhibition, % at 20 µM; 360,000 tested, 0.64% active; AID 602440; in the data active = inhibition mostly above about 40%, no sharp cut-off; inactive = mostly below about 27%
HSP90 inh = inhibitors of HSP90 luciferase refolding in rabbit reticulocyte lysate; AID 1789; 290,000 tested, 0.91% active; inhibition, % at 5.6 µM; luciferase refolding luminescence, 3 h;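 active = inhibition above the screen-wide mean plus 3 SD, computed separately per campaign, cut at about 16% in these data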;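 also: inhibitors lower the luminescence because luciferase stays unfolded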
Large screens that a line does not name were inactive.

O=c1c(-c2ccccc2)c1-c1ccccc1	HSP90 inh 20 (no result: SENP8 block-2)
O=C(O)COc1ccccc1/C=N/NC(=O)CSc1nc2ccccc2s1	none
CC(C)[n+]1ccn(C2=C([O-])c3ccccc3C(=O)/C2=N\S(=O)(=O)c2ccccc2)c1	SENP8 block-2 86
COC(=O)c1ccc(OCC(=O)c2ccc(O)cc2O)cc1	none
COc1ccccc1N1CCN(C2=Nc3cccc4cccc2c34)CC1	none
Cn1nnnc1SCCNC/C=C/c1ccccc1	none
O=C1C(=Cc2cccn2-c2ccccc2)C(=O)c2ccccc21	none (no result: SENP8 block-1, SENP6 inh, SENP7 block)
N#C/C(=C\c1ccc(OCc2ccc(C(=O)O)cc2)cc1)C(=O)N1CCOCC1	HSP90 inh 73
O=C(CC1Nc2ccccc2NC1=O)c1ccccc1 (stereo unspecified)	SENP8 block-1 59.0, SENP6 inh 72.0 (no result: SENP8 block-2)
O=C(N=Nc1ccc(NOC(=O)c2ccccc2Br)cc1)c1ccccc1O	SENP8 block-1 86.4, SENP6 inh 91.4, SENP7 block 63.0 (no result: SENP8 block-2)
CC1=NN(c2ccc(N)cc2)C(=O)C1	SENP8 block-2 68
CC[n+]1cccc(-c2nc3ccccc3s2)c1	none
CC(=O)C1=C(c2ccccc2)NC(=O)NC1c1ccccc1 (stereo unspecified)	none
CSc1cccc(NC(=O)c2ccccn2)c1	SENP6 inh 55.0, SENP7 block 52.1 (no result: SENP8 block-2)
Cc1cc(S(=O)(=O)N2CCN(CC(=O)NC(C)(C#N)C3CC3)CC2)ccc1Br (stereo unspecified)	none (no result: HSP90 inh)
O=C(c1ccccc1)N1CCC(CC2CC(c3cccc(Br)c3)=NO2)(C(=O)NCC2CCCCC2)CC1 (stereo unspecified)	SENP8 block-2 50.4
Cc1[nH]n(-c2ccccc2)c(=O)c1C(C[N+](=O)[O-])c1ccccc1Cl (stereo unspecified)	SENP8 block-2 64.3
Cc1ccc(-c2nnc(SCC(=O)Nc3ccc(N4CCOCC4)cc3)o2)cc1	none
Cc1cc(-c2nc(-c3ccc(C(C)(C)C)cc3)no2)no1	none
C=CCn1c(SCC(=O)NCC)nnc1-c1cc2c(s1)CCC(CC)C2 (stereo unspecified)	none
CCOC(=O)C1CCN(C2=C(NS(=O)(=O)c3ccc(Cl)cc3)C(=O)c3ccccc3C2=O)CC1	SENP8 block-2 49.2
CCCN1/C(=C2/SC(=S)N(CC)C2=O)C=Cc2ccccc21	SENP8 block-2 41
O=C1c2cc(S(=O)(=O)NCCO)ccc2-c2ccc(S(=O)(=O)NCCO)cc21	none
O=C(NNC(=S)NC(=O)c1ccccc1)c1ccc([N+](=O)[O-])cc1	none
CC(=O)ON1C(C)(C)CC(OC(=O)c2ccccc2)CC1(C)C	none
Nc1c(C(=O)NCc2ccc(F)cc2)c2nc3ccccc3nc2n1CCCN1CCOCC1	SENP8 block-1 80, SENP6 inh 78, SENP7 block 57
CN(C)S(=O)(=O)c1ccc(C(=O)Nc2nnc(SCC(=O)N3CCOCC3)s2)cc1	none (no result: SENP8 block-1, SENP6 inh, SENP7 block, HSP90 inh)
COc1cccc(CNc2ncc(Br)cc2Br)c1O	SENP8 block-2 40.1
O=C(CSc1nnc(-c2ccco2)c(-c2ccco2)n1)c1ccccc1	none
Cc1cc(=O)[nH]c(SCc2ccccc2)n1	none
CCOc1ccc(NC(C)c2cc(Cl)ccc2O)cc1 (stereo unspecified)	SENP8 block-2 46
CC1=NN(c2ccccc2)C(=O)/C1=C\c1cc(C)n(-c2ccccc2)c1C	SENP8 block-2 46
COc1ccc(Br)cc1CN(C)CC(O)COc1ccc(Br)cc1 (stereo unspecified)	none
Cn1nccc1C(=O)N/N=C/c1cccnc1	SENP8 block-1 61
CCOc1ccc(/C=C2/SC(=S)N(n3c(C)ccc3C)C2=O)cc1	SENP8 block-2 41
COc1ccc(-c2ccc(C(=O)Nc3cccc(NS(C)(=O)=O)c3)c3occc23)c(C)c1	none (no result: SENP8 block-1, SENP6 inh, SENP7 block, HSP90 inh)
O=c1nccc(N/N=C/c2ccccc2O)[nH]1	HSP90 inh 16.4
COC(=O)c1ccc(N=NNc2ccc(C(=O)OC)cc2)cc1	HSP90 inh 16.2
CCCC(=O)NC(c1ccccc1OC)c1ccc2cccnc2c1O (stereo unspecified)	HSP90 inh 24
O=C(N/N=C/C(Br)=C/c1ccccc1)c1cccs1	SENP8 block-1 50.7, SENP6 inh 62.2
COc1ccc(NC(=O)Nc2ccc(F)c(Cl)c2)cc1	SENP7 block 51.5
CC(C)(C)c1cc[n+](-c2[nH]c(=O)sc2/C=N/NC([S-])=Nc2ccccc2)cc1	SENP8 block-2 25
Nc1nn2cc(-c3ccc(Br)cc3)nc2c2ccccc12	SENP8 block-1 75.4, SENP6 inh 87.4, SENP7 block 79.3
C[C@@H]1OC(Nc2ccc(N=Nc3ccccc3)cc2)[C@H](O)[C@H](O)[C@H]1O (stereo partly specified)	SENP8 block-2 40
Cc1ccc(NC(=O)c2csc(-c3ccccc3)c2C)cc1	HSP90 inh 34 (no result: SENP8 block-1, SENP6 inh, SENP7 block)
COc1ccc(C/C(N)=N/O)cc1	none
CCCCCCCCCCCC1=C(O)C(=O)C=C(O)C1=O	SENP8 block-2 45.9 (no result: SENP8 block-1, SENP6 inh, SENP7 block, HSP90 inh)
COc1ccc(Oc2nc3c(c(=O)n(C)c(=O)n3C)n2Cc2ccccc2)cc1	none
Cn1cccc1C(=O)C(=O)Nc1cccc(Cl)c1Cl	SENP7 block 89
CN(C(=O)c1ccc(NC(=O)Cc2ccc(NC(=O)C3CCCN(C(=O)C4CCCC4)C3)cc2)cc1)C1CCCC1 (stereo unspecified)	none (no result: SENP8 block-1, SENP6 inh, SENP7 block, HSP90 inh)
c1ccc(-c2cn3nc(-c4ccccc4)cnc3n2)cc1	none (no result: SENP8 block-1, SENP6 inh, SENP7 block)
CC(=O)OC(C)C1C2=C(C(=O)CC1(C)O)C(=O)c1c(ccc(-c3ccc4c(c3O)C(=O)C3=C(C4=O)C(C(C)OC(C)=O)C(C)(O)CC3=O)c1O)C2=O (stereo unspecified)	SENP8 block-2 49.4 (no result: SENP8 block-1, SENP6 inh, SENP7 block, HSP90 inh)
O=C(/C=C/c1c(Cl)cccc1Cl)Nc1ccncc1	SENP6 inh 60.5, SENP7 block 53.2
CC1Oc2ccccc2N(Cc2cccc(F)c2)C1=O (stereo unspecified)	none
COc1ccc(CNC(=O)c2c(N)n(CCCN3CCOCC3)c3nc4ccccc4nc23)cc1	SENP8 block-1 71, SENP6 inh 68
O=C(Nc1cccc(NC(=O)c2cccs2)c1)c1ccc([N+](=O)[O-])o1	HSP90 inh 33
CCOC(=O)C1=C(CS(=O)(=O)c2ccc(C)cc2)NC(=O)NC1c1cc(OC)c(OC)c(OC)c1 (stereo unspecified)	none
CC(=O)c1ccc(NC(=O)CSc2nnc(-c3ccco3)c(-c3ccco3)n2)cc1	SENP8 block-2 44.8
Cc1ccc(NS(=O)(=O)c2cc(NC(=O)c3ccc4c(c3)NC(=O)CS4)ccc2C)c(C)c1	HSP90 inh 16.7
COC(=O)Nc1nnc(/C=C/c2ccc(OC)cc2)s1	SENP6 inh 59
O=C(Nc1ccccc1N1CCCC1)c1cc2ccccc2o1	SENP6 inh 63
Cc1cccc(CSc2ccc(-c3ccco3)nn2)c1	SENP6 inh 51.5
COc1ccc(C(=O)CC(=O)c2ccc(OC)cc2)cc1	none
CCN(CC)S(=O)(=O)c1cccc(C(=O)N/N=C/c2ccc(O)c(O)c2O)c1	none (no result: SENP8 block-1, SENP6 inh, SENP7 block)

High-throughput results deposited in PubChem by several laboratories.
